Laboratory results from PubChem BioAssay AID1159580 (chemical genetic matrix, 2015).
Screen size: about 5,500 compounds; about 2,000 (36%) were called active. Inconclusive results (about 18%) are left out. No stated cut-off is given here; in the data, active means normalized growth mostly below about 0.91 (no sharp cut-off); inconclusive means no clear call, values can overlap the other calls; inactive means mostly above about 0.92. This is one part of the list.

Experiment: chemical genetic growth profiling, strain panel (AID 1159580);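 further: tested at 20 µM; growth read once vehicle control cultures reached saturation at 30 °C; 1 = growth at the plate median or of vehicle wells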
Conditions: S. cerevisiae deletion strains, growth OD

Measured: normalized growth

C=C1C(=O)OC2CC1C(OC(C)=O)C/C(C)=C/CC/C(C)=C/CC[C@]2(C)O (stereo partly specified)
inactive: locus YAL013W, strain DEP1, stronger effect = lower value 0.999 | locus YAL021C, strain ccr4, stronger effect = lower value 0.964 | locus YAL026C, strain drs2, stronger effect = lower value 0.987 | locus YAL030W, strain snc1, stronger effect = lower value 0.984 | locus YBL061C, strain skt5, stronger effect = lower value 1.01 | locus YBR009C, strain hhf1, stronger effect = lower value 1.01 | locus YBR021W, strain FUR4, stronger effect = lower value 1.03 | locus YBR023C, strain chs3, stronger effect = lower value 1.01 | locus YBR171W, strain sec66, stronger effect = lower value 0.994 | locus YBR229C, strain ROT2, stronger effect = lower value 1.02 | locus YBR231C, strain swc5, stronger effect = lower value 1.01 | locus YBR279W, strain paf1, stronger effect = lower value 0.996 | locus YCL011C, strain gbp2, stronger effect = lower value 1 | locus YCL016C, strain dcc1, stronger effect = lower value 1 | locus YCL029C, strain bik1, stronger effect = lower value 1.02 | locus YCL061C, strain MRC1, stronger effect = lower value 0.993 | locus YCL069W, strain vba3, stronger effect = lower value 0.987 | locus YCR088W, strain abp1, stronger effect = lower value 0.991 | locus YDL005C, strain med2, stronger effect = lower value 0.992 | locus YDL035C, strain GPR1, stronger effect = lower value 1.01 | locus YDL040C, strain nat1, stronger effect = lower value 0.981 | locus YDL074C, strain BRE1, stronger effect = lower value 1 | locus YDL101C, strain DUN1, stronger effect = lower value 1.01 | locus YDL185W, strain tfp1, stronger effect = lower value 1.02 | locus YDL192W, strain arf1, stronger effect = lower value 1 | locus YDR001C, strain nth1, stronger effect = lower value 0.982 | locus YDR069C, strain doa4, stronger effect = lower value 1.01 | locus YDR101C, strain arx1, stronger effect = lower value 1.03 | locus YDR137W, strain rgp1, stronger effect = lower value 0.935 | locus YDR150W, strain NUM1, stronger effect = lower value 1 | locus YDR159W, strain sac3, stronger effect = lower value 1.03 | locus YDR162C, strain NBP2, stronger effect = lower value 1.02 | locus YDR195W, strain ref2 1.02 | locus YDR297W, strain sur2, stronger effect = lower value 0.997 | locus YDR318W, strain mcm21, stronger effect = lower value 1 | locus YDR334W, strain swr1, stronger effect = lower value 1.01 | locus YDR335W, strain msn5, stronger effect = lower value 0.985 | locus YDR388W, stronger effect = lower value 1.01 | locus YDR392W, strain spt3, stronger effect = lower value 0.977 | locus YDR502C, strain sam2, stronger effect = lower value 1.03 | locus YEL003W, strain gim4, stronger effect = lower value 1.01 | locus YEL037C, strain rad23, stronger effect = lower value 0.99 | locus YEL061C, strain CIN8 (second series), stronger effect = lower value 0.994 | locus YEL061C, strain CIN8, stronger effect = lower value 1.02 | locus YER015W, strain faa2, stronger effect = lower value 1 | locus YER016W, strain bim1, stronger effect = lower value 0.992 | locus YER110C, stronger effect = lower value 1.02 | locus YER111C, strain swi4, stronger effect = lower value 0.995 | locus YER155C, strain BEM2 (second series), stronger effect = lower value 1.03 | locus YER155C, strain BEM2, stronger effect = lower value 1 | locus YER167W, strain BCK2, stronger effect = lower value 1.01 | locus YFR010W, strain ubp6, stronger effect = lower value 0.995 | locus YGL078C, strain dbp3, stronger effect = lower value 1.01 | locus YGL086W, strain mad1, stronger effect = lower value 1.02 | locus YGL167C, strain pmr1, stronger effect = lower value 0.988 | locus YGL173C, strain kem1, stronger effect = lower value 1.01 | locus YGL227W, strain vid30, stronger effect = lower value 0.989 | locus YGL240W, strain doc1, stronger effect = lower value 1.02 | locus YGL248W, strain PDE1, stronger effect = lower value 1.02 | locus YGL253W, strain hxk2, stronger effect = lower value 0.923 | locus YGR135W, strain pre9, stronger effect = lower value 1 | locus YGR252W, strain gcn5, stronger effect = lower value 1.01 | locus YHR013C, strain ard1, stronger effect = lower value 0.979 | locus YHR027C, strain rpn1, stronger effect = lower value 0.99 | locus YHR030C, strain SLT2, stronger effect = lower value 1.02 | locus YHR079C, strain IRE1 (second series), stronger effect = lower value 1.01 | locus YHR094C, strain hxt1, stronger effect = lower value 1.01 | locus YHR129C, strain ARP1, stronger effect = lower value 1.01 | locus YHR142W, strain chs7, stronger effect = lower value 1.01 | locus YHR200W, strain rpn10, stronger effect = lower value 1.02 | locus YIL066C, strain RNR3, stronger effect = lower value 1.01 | locus YIL073C, strain SPO22, stronger effect = lower value 0.983 | locus YIL125W, strain kgd1, stronger effect = lower value 1.01 | locus YIR030C, strain dcg1, stronger effect = lower value 1.01 | locus YJL092W, strain hpr5, stronger effect = lower value 0.988 | locus YJL095W, strain BCK1 (second series), stronger effect = lower value 0.998 | locus YJL095W, strain BCK1, stronger effect = lower value 1 | locus YJL115W, strain asf1, stronger effect = lower value 0.982 | locus YJL129C, strain trk1, stronger effect = lower value 1.01 | locus YJL134W, strain LCB3, stronger effect = lower value 1 | locus YJL154C, strain vps35, stronger effect = lower value 0.982 | locus YJL164C, strain tpk1, stronger effect = lower value 0.981 | locus YJL166W, strain qcr8, stronger effect = lower value 1 | locus YJL168C, strain set2, stronger effect = lower value 1.03 | locus YJL187C, strain SWE1 (second series), stronger effect = lower value 1.01 | locus YJL187C, strain SWE1, stronger effect = lower value 0.978
